Measured values reported in PubChem BioAssay AID686979 (National Center for Advancing Translational Sciences (NCATS), 2013).
Among all 420,000 compounds or so, about 50,000 (12%) were called active. Not shown: some 26% with an inconclusive outcome. This excerpt belongs to a sample that is enriched for actives. Unmarked numbers belong to inactive results. Calls follow the shape of the dose curve; as a rule, active = well fitted inhibition curve with a large enough effect; inconclusive = small, poorly fitted or top-dose-only effect; inactive = flat fitted curve, though single readings scatter.

experiment: qHTS for Inhibitors of human tyrosyl-DNA phosphodiesterase 1 (TDP1): qHTS in cells in presence of CPT; conditions: chicken DT40 Tdp1-/-;hTDP1 cells + 20 nM CPT, ATP luminescence, 48 h; series mostly up to 46.2 µM; activity change, negative = growth inhibition: at the top concentration; also: nearly all actives have a fitted effect of over 55% in size
Procedure, shortened: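 Chicken DT40 Tdp1-/- cells stably complemented with human TDP1 were seeded at 400 cells/well in medium containing 20 nM camptothecin, exposed to pin-transferred compounds, and grown at 37 °C for at least 48 hr. Viability was read as ATP luminescence.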
% is scaled to controls: 0 for no effect and ±100 for the full control effect; potency is read from the fitted curve at half-maximal effect.

With `NC(=O)NC(=O)CSc1nc2cc([N+](=O)[O-])ccc2n1-c1cccc(C(F)(F)F)c1` as the compound, how does the Potency read?
The Potency was 10.3 µM (active).

Which “activity change, negative = growth inhibition” value does the source give for `CCOC(=O)C1CCN(S(=O)(=O)c2c(C)noc2C)CC1` here?
Its value is -0.368%.

With `C=C1C(=O)C23C(O)C1CCC2[C@]12COC3(O)C(O)C1C(C)(C)CC[C@H]2O` (stereo partly specified) as the compound, how does the Potency read?
Its Potency is 3.26 µM (active).

Which “activity change, negative = growth inhibition” value does the source give for `Cc1cc(=O)oc2c3c(cc(OCC(=O)N[C@H](C(=O)O)c4ccccc4)c12)OC(C)(C)CC3` here?
Its value is 1.09%.

For `N#Cc1ccc(CN2CCCC3(CCN(C(=O)c4ccco4)CC3)C2)cc1`, which “activity change, negative = growth inhibition” value is on record?
The value was -0.202%.

For `CC(NC(=O)CNC(=O)Cc1cccc2ccccc12)c1ccc(S(N)(=O)=O)cc1` (stereo unspecified), which “activity change, negative = growth inhibition” value is on record?
Its value is 33.9%.

Which Potency does the source give for `Cc1c(Cc2ccccc2)c(=O)oc2cc(OCC(N)=O)ccc12` here?
Its Potency is “inactive”.

For `Fc1ccccc1/C=N/n1c(-c2cccnc2)n[nH]c1=S`, which “activity change, negative = growth inhibition” value is on record?
Its value is 5.67%.

Which “activity change, negative = growth inhibition” value does the source give for `Cc1cc(N/N=C/c2ccccc2F)c2ccccc2n1` here?
Its value is 1.17%.

With `COc1ccccc1/C=C/C=N/NC(=O)CN1CCN(Cc2ccccc2)CC1` as the compound, how does the “activity change, negative = growth inhibition” value read?
The value was 0.994%.

With `CN(Cc1ccc(F)cc1)C(=O)CN1C(=O)c2ccccc2S1(=O)=O` as the compound, how does the “activity change, negative = growth inhibition” value read?
Its value is 6.12%.

Which “activity change, negative = growth inhibition” value does the source give for `CCCc1nc(N)nc2c1C(=O)CC(C)(C)C2` here?
The value was -16.3%.

For `O=C(c1ccco1)N1CCN(C(=O)C2CC(c3ccc(F)cc3)=NO2)CC1` (stereo unspecified), which “activity change, negative = growth inhibition” value is on record?
The value was -27.3%.

With `O=C(c1cccc(-n2cccc2)c1)N1CCN(S(=O)(=O)c2ccc(F)cc2)CC1` as the compound, how does the “activity change, negative = growth inhibition” value read?
The value was -14.8%.

For `O=C(COC(=O)CNC(=O)C1CCCCC1)Nc1cccc(F)c1`, which “activity change, negative = growth inhibition” value is on record?
Its value is -5.92%.

Which Potency does the source give for `O=C(C[n+]1cc(-c2ccc(Cl)c(Cl)c2)n2c1CCC2)c1cccs1` here?
The Potency was 10.3 µM (active).

With `COC(=O)c1sc(NC(=O)COC(=O)C2CCC2)c(C(=O)OC)c1C` as the compound, how does the “activity change, negative = growth inhibition” value read?
The value was -9.82%.

For `N#C/C=C/N1CCN(Cc2ccc3c(c2)OCO3)CC1`, which “activity change, negative = growth inhibition” value is on record?
Its value is 6.4%.

For `O=C(NCC(=O)N1CCN(c2ncc(C(F)(F)F)cc2Cl)CC1)c1ccc(Br)o1`, which Potency is on record?
The Potency was 16.4 µM (active).

With `COc1ccc(NC(=O)CSc2nc(SC)ns2)c(OC)c1` as the compound, how does the “activity change, negative = growth inhibition” value read?
The value was -12.7%.

With `COC(=O)c1ccc(COC(=O)c2cnccn2)cc1` as the compound, how does the “activity change, negative = growth inhibition” value read?
The value was 13.1%.

Which “activity change, negative = growth inhibition” value does the source give for `FCOC(C(F)(F)F)C(F)(F)F` here?
Its value is 7.71%.

With `CC(C)[C@@H]1COC(c2cccc(C3=N[C@H](C(C)C)CO3)c2)=N1` as the compound, how does the Potency read?
The Potency was 20.6 µM (active).

Which “activity change, negative = growth inhibition” value does the source give for `COc1ccc(S(=O)(=O)N2CCOCC2)cc1NC(=O)CC1CC2CCC1C2` (stereo unspecified) here?
Its value is -25.8%.

Which “activity change, negative = growth inhibition” value does the source give for `Cc1nc(-c2ccc(F)cc2)c(CC(=O)Nc2cccc(S(=O)(=O)N3CCOCC3)c2)s1` here?
Its value is -26.3%.

Which Potency does the source give for `Cc1ccc(-n2ncc3c(NCCCn4ccnc4)ncnc32)cc1Cl` here?
The Potency was 20.6 µM (active).

Which “activity change, negative = growth inhibition” value does the source give for `CN(C)c1nc(-c2cccnc2)nc(-c2ccc(Cl)cc2)c1C#N` here?
The value was -57.4%.

With `O=C(Nc1nc(-c2cccnc2)cs1)c1ccccc1F` as the compound, how does the “activity change, negative = growth inhibition” value read?
Its value is 16.5%.

Which “activity change, negative = growth inhibition” value does the source give for `O=C(CN1C(=O)NC(Cc2c[nH]c3ccccc23)C1=O)Nc1ccccc1C(F)(F)F` (stereo unspecified) here?
The value was -16.4%.

For `O=C(O)CC/C(=N\NC(=O)c1ccc(F)cc1)c1ccc(Br)cc1`, which “activity change, negative = growth inhibition” value is on record?
Its value is 4.87%.

Which “activity change, negative = growth inhibition” value does the source give for `COc1ccc(NC(=O)CCCc2nnc3n(CCC(C)C)c(=O)c4sccc4n23)c(OC)c1` here?
The value was -17.2%.

Which “activity change, negative = growth inhibition” value does the source give for `O=C(COC(=O)c1ccc([N+](=O)[O-])cc1Cl)NC(=O)c1ccccc1` here?
The value was 1.48%.

For `O=C(O)/C=C/C(=O)NNc1ccc([N+](=O)[O-])cc1`, which Potency is on record?
Its Potency is 20.6 µM (active).

For `Cc1ccsc1C(C(=O)NC1CCCCC1)N(C(=O)Cc1cccs1)C1CC1` (stereo unspecified), which Potency is on record?
Its Potency is 20.6 µM (active).

For `O=C(CCN1C(=O)c2ccccc2C1=O)NNC(=O)c1ccc(Cl)cc1Cl`, which “activity change, negative = growth inhibition” value is on record?
Its value is -13.6%.

Which “activity change, negative = growth inhibition” value does the source give for `Cc1ccccc1NC(=O)Cc1nnc(SCC(=O)N2CCN(c3ccccc3)CC2)n1C` here?
Its value is -12.8%.

With `CCc1ccc(NC(=O)Cn2nnc(C(=O)NCc3ccc(OC)cc3)c2N)cc1` as the compound, how does the “activity change, negative = growth inhibition” value read?
The value was -1.18%.

With `COC(=O)C1=C(c2ccccc2)c2ccccc2S(=O)(=O)N1CC(=O)Nc1ccccc1C(F)(F)F` as the compound, how does the “activity change, negative = growth inhibition” value read?
The value was -28.1%.

For `COc1ccc(S(=O)(=O)NC(C)C(=O)N2CCCCCC2)cc1` (stereo unspecified), which “activity change, negative = growth inhibition” value is on record?
The value was -0.956%.

With `CCn1c(COc2c(C)cccc2C)nnc1SCc1nc2ccccc2c(=O)[nH]1` as the compound, how does the “activity change, negative = growth inhibition” value read?
Its value is -29.2%.

Which “activity change, negative = growth inhibition” value does the source give for `Cc1nn(CC(=O)N2CCN(c3cccc(C(F)(F)F)c3)CC2)c(=O)c2cc3sccc3n12` here?
Its value is -2.5%.

Which “activity change, negative = growth inhibition” value does the source give for `Cc1c(C)c(C)c(S(=O)(=O)N2CCC3(CC2)OCCO3)c(C)c1C` here?
Its value is -19.7%.

For `O=C(NCc1cc(F)cc(C(F)(F)F)c1)C1CCC(=O)N(C2CCCC2)C1` (stereo unspecified), which “activity change, negative = growth inhibition” value is on record?
Its value is -11.8%.

For `O=C(COC(=O)c1n[nH]c2ccccc12)NCc1ccccc1`, which “activity change, negative = growth inhibition” value is on record?
The value was -13.9%.

For `CC(C)C1C(=O)N(Cc2cn(CCC3OCCO3)nn2)CCS(=O)(=O)N1Cc1ccc(-c2ccccc2C(F)(F)F)cc1` (stereo unspecified), which Potency is on record?
The Potency was 13 µM (active).

Which Potency does the source give for `CCCCc1c(-c2ccc(Br)cc2)ncn1CCc1ccccc1OC` here?
The Potency was 1.3 µM (active).

With `CSc1nc(-c2ccccc2)nc(C(Cl)Cl)n1` as the compound, how does the Potency read?
The Potency was 1.16 µM (active).

For `COc1ccc(NC(=O)CNC(=O)Cc2ccccc2)cc1OC`, which “activity change, negative = growth inhibition” value is on record?
The value was 1.52%.

Which “activity change, negative = growth inhibition” value does the source give for `CCOC(=O)c1ccc(NC2Nc3cc(C)nn3S2)cc1` (stereo unspecified) here?
The value was -0.261%.

For `Cc1ccc(NC(=O)CSc2nnc(CNC(=O)c3ccccc3F)o2)cc1Cl`, which “activity change, negative = growth inhibition” value is on record?
The value was -18%.

With `CCc1cc2c(cc3c(=O)n(CC(=O)N4CCN(c5cc(Cl)ccc5C)CC4)nc(CC)n32)s1` as the compound, how does the “activity change, negative = growth inhibition” value read?
Its value is 5.07%.
